According to PubChem BioAssay (NCI):
Compounds without any hit were thinned out: in the full panel of roughly 83,000, 20% have a hit.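 Activity criterion: percent growth below 10, measured after cells in 96-well plates were exposed to a single compound concentration for 48 hours.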 Unmarked numbers belong to inactive results. The source made the active and inactive calls.

system: PC-3 prostate; test: NCI-60 one-dose screen, 48 h (100 = growth as untreated, 0 = no growth, -100 = all killed); settings: 10 µM unless noted
Method: Growth inhibition of the PC-3 human tumor cell line is measured as a screen for anti-cancer activity. Cells are grown in 96 well plates and exposed to the test compound for 48 hours. Compounds are tested at a single concentration, which is 10^-5 M for most compounds. The reported endpoint is percent growth (GI% or GIPRCNT), where numbers from 0 - 100% represent growth inhibition, and numbers from -100% - 0 represent cell death. For example, a value of 40 represents 60% growth inhibition. A value of 0 means no net growth occurred over the course of the experiment. A value of -40 indicates 40% of cells at the beginning of the experiment died by the end of the experiment. A value of -100 means all cells are dead at the end of the experiment.
NCI-60 Human Tumor Cell Lines Screen was performed using the standard one-dose NCI protocol, which is described in more detail at https://dtp.cancer.gov/discovery_development/nci-60/default.htm.
Compounds with GIPRCNT values below 10 were considered active. Activity score was based on GIPRCNT using the following formula: […]
Score is 0 for GIPRCNT values of 100 or above, 50 for GIPRCNT values of 0, and 100 for GIPRCNT values of -100.

Row | SMILES | growth
1 | Cc1ccc2c(c1)=C/C(=C\c1cc(-c3ccccc3)[nH]c1O)C(=O)N=2 | 61.2%
2 | O=S(Nc1ccccc1)c1ccc(Cl)cc1 (stereo not given) | 89.8%
3 | O=C1C(Cl)=C(Nc2ccccc2)C(=O)c2ccccc21 | 39.7%
4 | CSc1nc2ccc(C)cc2cc1/C=C1/C=C(c2ccccc2)NC1=O | 68.4%
5 | COc1nc(/C=C\Nc2ccc3c(c2)OCCOCCOCCOCCO3)nc(OC)n1 | 99.4%
6 | CN(C)c1ccc([C@@H](C(=O)Nc2cccc([N+](=O)[O-])c2)N(C(=O)c2cc3ccccc3[nH]2)c2cccc([N+](=O)[O-])c2)cc1 | 82.7%
7 | CCN(CC)C(=O)C1=C(C)NC(=O)NC1c1ccc2c(c1)OCO2 (stereo not given) | 98.5%
8 | Cc1ccc2nc(-c3ccc(C(=O)N/N=C/c4ccc([N+](=O)[O-])cc4)cc3)[nH]c2c1 | 98.2%
9 | Fc1cccc(CNc2c3ccccc3nc3ccccc23)c1 | 49%
10 | O=C(Cc1ccc(/C=C/C(=O)c2ncc[nH]2)cc1)Nc1cc(F)c(F)c(F)c1 | 48.2%
11 | Cc1c(O)cc(-c2cnc(N/N=C/c3ccccc3)s2)c(O)c1C | 69.7%
12 | CCOC(=O)C(CCN(C)C)c1ccccc1 (stereo not given) | 86.6%
13 | c1cc(OCCN2CCCC2)ccc1CNc1ccc2nc(CCC3CCCCC3)[nH]c2c1 | 52%
14 | Cc1ccc(S(=O)(=O)OCC#CCOS(=O)(=O)c2ccc(C)cc2)cc1 | 70.4%
15 | Cc1ccc(S(=O)(=O)N2CCCN(c3nc(-c4ccccc4)nc4nc(-c5ccccc5)oc34)CC2)cc1 | 96.3%
16 | c1ccc2cc(Cn3cc(CSc4nc5ccccc5s4)nn3)ccc2c1 | 93.1%
17 | COc1ccc(OC)c(Nc2nnc(-c3cc(OC)c(OC)c(OC)c3)o2)c1 | 98.6%
18 | Cc1ccc2c(/C=C/C(=O)c3cc(CN4CCOCC4)c(O)c4nc(C)ccc34)cc(CN3CCOCC3)c(O)c2n1 | 19.9%
19 | N#Cc1c(-c2ccc(Cl)cc2)nc(NN=Cc2ccc[nH]2)nc1N1CCOCC1 | 46.6%
20 | COc1ccc(N/N=C/c2cn(-c3ccc(C(=O)O)cc3)nc2-c2cc3ccccc3oc2=O)cc1 | 63.5%

Row | SMILES | growth
21 | CCOC(=O)CNC1=C(Cl)C(=O)N(Cc2ccc(Cl)cc2)C1=O | 97.7%
22 | CCN(CC)CCCC(Cc1ccccc1)Nc1c2ccc(Cl)cc2nc2ccc(OC)cc12 (stereo not given) | 44.8%
23 | COc1cc(O)c2c(=O)c3c(CC=C(C)C)cc(OC)c(O)c3oc2c1 | 73.9%
24 | CN(C)CCC(=O)C1CC1 | 99.2%
25 | O=CCCCOCc1ccccc1 | 95.6%
26 | COC1C(O)CC(OC2CC(OC3CC(O[C@@H]4C(=O)c5c(cc6cc(OC7CC(OC8CC(O)C(O)C(C)O8)C(O)C(C)O7)c(C)c(O)c6c5O)CC4[C@H](OC)[C@@H](O)C(C)=O)OC(C)C3O)OC(C)C2O)OC1C (stereo not given in full) | 16.9%
27 | CCOC(=O)c1cn2ncnc(Oc3ccc(NC(=O)NC4CC4)c(Cl)c3)c2c1C | 89.2%
28 | COC(=O)/C=C1/SC(=Nc2ccc(F)cc2)N(CCc2c[nH]c3ccc(O)cc23)C1=O | 33.3%
29 | NC(=O)c1ccccc1OCC(=O)Nc1ccc(Cl)c(Cl)c1 | 106%
30 | COc1cc(/C=C/C(=O)N2CCN(C(=O)c3cc(OC)c(OC)c(OC)c3)CC2)ccc1OCCCOc1cc2c(cc1OC)C(=O)N1CCC[C@H]1C=N2 | -43% (active)
31 | COc1ccc(Nc2ncc(I)c(NCCCNC(=O)C3CCC3)n2)cc1 | 23.8%
32 | COc1cc(-c2ccc(-c3ccc(C(=N)N)cc3)s2)cc(OC)c1OC | 53.4%
33 | COc1cc2ncnc(Nc3ccc(F)c(Cl)c3)c2cc1OCC(=O)N1CCOCC1 | 94.3%
34 | O=C1/C(=C/c2cccc(Br)c2)COc2ccc(O)cc21 | 51.2%
35 | Nc1ncnc2c1N=C(c1ccc(Cl)cc1)CC(c1cccc(Nc3ccnc4cc(Cl)ccc34)c1)N2 (stereo not given) | 55.4%
36 | COc1ccc2c(c1)CC[C@@H]1[C@@H]2CC[C@]2(C)C3C(=CC(COC(C)=O)C4C(=O)N(c5ccc(Cl)cc5)C(=O)C43)C[C@@H]12 (stereo not given in full) | 82%
37 | O=C1CCCCN1c1ccc(C2=NCCCN2)cc1 | 79.9%
38 | O=C(/C=C/C12c3ccccc3C(c3ccccc31)C1C(=O)NC(=O)C12)c1ccc(Cl)cc1Cl (stereo not given) | 15.6%
39 | COc1cc(Cc2cc(OC)c(O)c(OC)c2)cc(OC)c1O | 80.2%
40 | COc1ccc(-c2nc3c(c(-c4ccc(Cl)cc4)nn3-c3ccccc3)c(-c3ccccc3)c2C#N)cc1 | 91.3%
